Results: the supplement of paper PMC10515830
Where a name gives a salt, the structure may show the parent alone.

Test system: Danio rerio larvae (5 dpf)
Assay: difference in excitability vs DMSO (percentage points); higher = more excitable than DMSO
Conditions: 10 µM; exposure time 6 h
Procedure, shortened: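 Wild-type 5 dpf zebrafish larvae in 96-well plates were given 100 µL egg water containing library compound at 10 µM final for 6 h. After 3 h of exposure, plates at 28.5 ℃ were photographed every 6 s during a 3-h programme of moving lines and 100 ms, 400Hz tones. Z-LaP Tracker (a DeepLabCut model) quantified each behaviour, averaged over 48 larvae per compound. Values are the compound mean minus the DMSO-vehicle control, in percentage points.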

SMILES | difference in excitability
Cc1nc2n(c(=O)c1CCN1CCC(c3noc4cc(F)ccc34)CC1)CCCC2 [Risperidone] | 14.4
CC(C)c1c(C(=O)Nc2ccccc2)c(-c2ccccc2)c(-c2ccc(F)cc2)n1CC[C@@H](O)C[C@@H](O)CC(=O)O [Atorvastatin (calcium salt hydrate)] | 2
N=C(N)NCCC[C@@H](NC(=O)[C@@H]1CCCN1C(=O)[C@@H]1CSSCCC(=O)N[C@@H](Cc2ccc(O)cc2)C(=O)N[C@@H](Cc2ccccc2)C(=O)N[C@@H](CCC(N)=O)C(=O)N[C@@H](CC(N)=O)C(=O)N1)C(=O)NCC(N)=O [Desmopressin (trifluoroacetate salt)] | 0.805
CC(=O)OCC(CCn1cnc2cnc(N)nc21)COC(C)=O [Famciclovir] | 0.306
COC(=O)/C=C/C(=O)OC [Dimethyl fumarate] | 19.8
CC(C)OC(=O)[C@H](C)N[P@](=O)(OC[C@H]1O[C@@H](n2ccc(=O)[nH]c2=O)[C@](C)(F)[C@@H]1O)Oc1ccccc1 | -3.58
CCN(CC)C(=O)[C@@]1(c2ccccc2)C[C@H]1CN [Levomilnacipran (hydrochloride)] | 9.82
Cc1ccc(N(CC2=NCCN2)c2cccc(O)c2)cc1 [Phentolamine (mesylate)] | -0.363
COc1ccc(C[C@@H](C)NC[C@H](O)c2ccc(O)c(NC=O)c2)cc1 [Arformoterol (tartrate)] | 10.3
COC(=O)[C@H]1[C@H]2C[C@@H]3c4[nH]c5cc(OC)ccc5c4CCN3C[C@H]2C[C@@H](OC(=O)c2cc(OC)c(OC)c(OC)c2)[C@@H]1OC [Reserpine] | 24.6
CO[C@H]1/C=C/O[C@@]2(C)Oc3c(C)c(O)c4c(O)c(c(/C=N/N5CCN(C6CCCC6)CC5)c(O)c4c3C2=O)NC(=O)/C(C)=C\C=C\[C@H](C)[C@H](O)[C@@H](C)[C@@H](O)[C@@H](C)[C@H](OC(C)=O)[C@@H]1C [Rifapentine] | 24.8
CN(C)CCOC(C)(c1ccccc1)c1ccccn1 (stereo not drawn) [Doxylamine (succinate)] | 0.347
CC1=NN(c2ccc(C)c(C)c2)C(=O)/C1=N\Nc1cccc(-c2cccc(C(=O)O)c2)c1O [Eltrombopag] | 19.6
CN1C(CCl)Nc2cc(Cl)c(S(N)(=O)=O)cc2S1(=O)=O (stereo not drawn) [Methyclothiazide] | 5.58
Nc1ccc(O)c(C(=O)O)c1 [5-Aminosalicylic Acid] | 2.98
CCOc1cc(CC(=O)N[C@@H](CC(C)C)c2ccccc2N2CCCCC2)ccc1C(=O)O [Repaglinide] | 2.26
COc1ccc(Cl)cc1C(=O)NCCc1ccc(S(=O)(=O)NC(=O)NC2CCCCC2)cc1 [Glyburide (potassium salt)] | 9.95
C#Cc1cccc(Nc2ncnc3cc(OCCOC)c(OCCOC)cc23)c1 [Erlotinib] | 4.3
CCCc1c2oc(C(=O)O)cc(=O)c2cc2c(=O)cc(C(=O)O)n(CC)c12 [Nedocromil (sodium salt)] | -1.27

SMILES | difference in excitability
NCc1ccc(S(N)(=O)=O)cc1 [Mafenide] | 3.79
C[C@H]1O[C@H](O[C@H]2[C@H](O)[C@@H](O)[C@@H](O[C@H]3[C@H](O)[C@@H](O)C(O)O[C@@H]3CO)O[C@@H]2CO)[C@H](O)[C@@H](O)[C@@H]1N[C@H]1C=C(CO)[C@@H](O)[C@H](O)[C@H]1O (stereo partly drawn) [Acarbose] | 11
NC1=NCC2c3ccccc3Cc3ccccc3N12 (stereo not drawn) [Epinastine (hydrochloride)] | 13
CCCc1nc2c(C)cc(-c3nc4ccccc4n3C)cc2n1Cc1ccc(-c2ccccc2C(=O)O)cc1 [Telmisartan] | 14.6
COc1ccc(-n2nc(C(N)=O)c3c2C(=O)N(c2ccc(N4CCCCC4=O)cc2)CC3)cc1 [Apixaban] | -0.692
Cc1c(O)c(=O)ccn1C [Deferiprone] | 4.23
Nc1nc(Cl)nc2c1ncn2[C@H]1C[C@H](O)[C@@H](CO)O1 [Cladribine] | -6.72
CC(=O)CC(c1ccccc1)c1c(O)c2ccccc2oc1=O (racemic) [(±)-Warfarin] | 7.35
Nc1nc(O)c2ncn(CCC(CO)CO)c2n1 [Penciclovir] | 7.86
CCCNC(C)C(=O)Nc1c(C)csc1C(=O)OC (stereo not drawn) [Articaine (hydrochloride)] | 2.22
COC(=O)C1=C(C)NC(C)=C(C(=O)OCC(C)C)C1c1ccccc1[N+](=O)[O-] (stereo not drawn) [Nisoldipine] | 7.56
CC(C)c1nc(CN(C)C(=O)N[C@H](C(=O)N[C@@H](Cc2ccccc2)C[C@H](O)[C@H](Cc2ccccc2)NC(=O)OCc2cncs2)C(C)C)cs1 [Ritonavir] | -4.63
NC(=O)N[C@@H](CCC(=O)O)C(=O)O [N-Carbamyl-L-Glutamic Acid] | 5.63
N=C(N)NC(=O)c1nc(Cl)c(N)nc1N [Amiloride (hydrochloride) (hydrate)] | 10.2
Cc1c(OCC(F)(F)F)ccnc1C[S+]([O-])c1nc2ccccc2[nH]1 (stereo not drawn) [Lansoprazole] | 8.61
NNC(=O)c1ccncc1 [Isoniazid] | 6.63
C[C@@H]1O[C@@H]1P(=O)(O)O [Fosfomycin Trometamol] | 3.54
N#Cc1ccc(C(c2ccc(C#N)cc2)n2cncn2)cc1 [Letrozole] | 4.92
Nc1nc(-n2cc(C(=O)O)c(=O)c3cc(F)c(N4CC(O)C4)c(Cl)c32)c(F)cc1F [Delafloxacin] | 14.4
